Screening results deposited in PubChem BioAssay by National Center for Advancing Translational Sciences (NCATS).
Many of the other results were omitted from the sample, so hits are more common in it than they were.
Shiga inhibitor – inhibitors of Shiga toxin in Vero cells | Vero cells, Shiga toxin protein synthesis inhibition reporter | inhibition, % at 38.7 µM | 290,000 tested, 9.2% active; in the data active means inhibition mostly above about 28%, no sharp cut-off; inactive means mostly below about 43%
FBPA Giardia inh – inhibitors of Giardia lamblia fructose-1,6-bisphosphate aldolase. A8B2U2. Potency, µM (doses to about 59.6 µM), usual class: inhibitors. 290,000 tested, 0.71% active. purified Giardia FBPA; further: nearly all actives have a fitted effect of over 55% in size
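Giardia FBPA (40 nM reagent) was preincubated 10 min at RT with compound (up to 57.5 uM final), then substrate plus GAPDH/TPI/NAD/arsenate coupling system with diaphorase/resazurin was added; resorufin fluorescence (525/598 nm) was read after 20 min.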
TbPYK inhibitor – inhibitors of Trypanosoma brucei pyruvate kinase. Q57TT1. TbPYK enzyme, Kinase-Glo Plus ATP luminescence, 45 min. Potency, µM (titrated, usually from 76.8 µM), actives largely listed as inhibitors. 410,000 tested, 0.12% active; further: nearly all actives have a fitted effect of over 50% in size
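Assay buffer: 50 mM TEA pH 7.2, 100 mM KCl, 10 mM MgCl2, 0.05% BSA, 0.01% Tween-20. Pyruvate kinase from T. brucei plus substrate met compound, then ADP (130 uM final). Luminescence was read post 45 min RT.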
CHX counter – counter-screen for Shiga toxin inhibitors: cycloheximide protein synthesis inhibition; cell reporter, cycloheximide protein synthesis inhibition counterscreen; max response, %; 300,000 tested, 12% active; in the data active means max response mostly above about 13%, no sharp cut-off; inactive means mostly below about 14%; further: read at 38.3 µM for the half of the compounds with a filed dose
RE007 growth inh – less growth of the S. pombe RE007 Vpr strain; S. pombe RE007 Vpr strain, BacTiter-Glo ATP luminescence, 24 h; Potency, µM (titrated, usually from 92.2 µM), usual class: inhibitors; 360,000 tested, 0.21% active; active means well fitted falling curve with a large enough effect; inconclusive means small, poorly fitted or top-dose-only effect; inactive means no such curve, though single readings can be large or run the other way; further: nearly all actives have a fitted effect of over 50% in size
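Fission yeast RE007 carrying one integrated HIV-1 vpr copy, seeded at OD 0.01 in PMG+AL medium with 23 nL pinned compound. Grown 24 h at 30 degrees; viability read by BacTiter-Glo luminescence after 5 min.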
LmPK inh – inhibitors of Leishmania mexicana pyruvate kinase | purified LmPK, Kinase-Glo ATP luminescence, 1 h | Potency, µM (titrated, usually from 57.5 µM), most hits filed as inhibitors | 290,000 tested, 0.37% active | AID 1721
Target sequence (Q27686 whole entry, looked up): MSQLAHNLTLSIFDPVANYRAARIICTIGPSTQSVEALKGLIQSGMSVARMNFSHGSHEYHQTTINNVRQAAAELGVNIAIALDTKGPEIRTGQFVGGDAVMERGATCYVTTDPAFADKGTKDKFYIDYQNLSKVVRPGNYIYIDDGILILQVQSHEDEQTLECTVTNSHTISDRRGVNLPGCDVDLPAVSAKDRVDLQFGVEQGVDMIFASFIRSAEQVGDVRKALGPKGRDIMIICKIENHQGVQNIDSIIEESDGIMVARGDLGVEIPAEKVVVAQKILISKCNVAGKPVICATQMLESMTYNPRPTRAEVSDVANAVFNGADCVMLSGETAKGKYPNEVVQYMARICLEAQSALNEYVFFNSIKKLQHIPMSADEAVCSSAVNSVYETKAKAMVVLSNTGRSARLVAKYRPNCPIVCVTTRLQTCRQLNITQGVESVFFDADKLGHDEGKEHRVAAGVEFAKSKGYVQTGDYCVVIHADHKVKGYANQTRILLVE
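Purified LmPK (0.1 nM) with 0.5 mM PEP and 0.1 mM ADP in imidazole buffer pH 7.2 with MgCl2/KCl, 1 h at room temperature. ATP formed was read by luciferase luminescence and normalized to no-enzyme and uninhibited controls.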
Hits are given with their value; . = inactive; ? = inconclusive; / = not tested or not shown; [ ] = dose if it differs, or a comment. Unless noted, the call rests on the fitted dose curve; in most records, active means well fitted curve in the direction sought with a large enough effect; inconclusive means small, poorly fitted or top-dose-only effect, or another doubt; inactive means no such curve, though single readings can be large; an effect the other way counts as inactive or inconclusive.

SMILES | Shiga inhibitor | FBPA Giardia inh | TbPYK inhibitor | CHX counter | RE007 growth inh | LmPK inh
CC(C)Oc1cccc(C(=O)Nc2ccc(CN3CCOCC3)cc2)c1 | . | . | . | 16 | . | .
CC(C)CNC(=O)CCc1nc(-c2ccccc2)no1 | 33 | . | . | 27 | . | .
COc1ccc(C2=NOC(C(=O)NCC(C)C)C2)cc1 (configuration not stated) | 60.9 | . | . | 44.7 | . | .
COc1cc(/C=C/C(=O)OCC(=O)Nc2cc(S(=O)(=O)N(C)C)ccc2Cl)ccc1O | . | . | . | . | . | .
CCOc1ccc(/C=N/NC(=O)Nc2ccccc2)cc1 | 69.4 | . | . | 41.1 | . | .
N#Cc1c(-c2ccco2)cc(-c2ccccn2)nc1N | . | . | . | 33 | . | .
CC(=O)C(/C=N/c1cc(-c2ccc(C)cc2)nn1-c1ccccc1)=C(\C)O | 93.2 | . | . | 55.8 | . | .
OC[C@@H](O)[C@H](O)C(/C=N/Nc1ccccc1)=N\Nc1ccccc1 | . | . | . | 28 | . | .
COc1ccc(-c2nc3n(c(=O)c2C#N)CCCS3)cc1 | . | . | . | 14.5 | . | .
CCN(CC(=O)NCc1cccs1)C(=O)C(c1ccccc1)c1ccccc1 | . | . | . | . | . | .
S=C(Nc1ccc2nsnc2c1)N1CCCCC1 | 42.0 | ? | . | 11.3 | . | .
COc1ccc(OC)c(CN(CCN2CCOCC2)C(=O)Nc2ccccc2)c1 | 43 | . | . | . | . | .
Cc1ccc(Nc2nnc(SCC(=O)NCC3CCCO3)s2)cc1 (configuration not stated) | / | / | . | / | . | /
CN(CCOc1ccccc1)C(=O)C1CCC(=O)N(CCc2ccc(Cl)cc2)C1 (configuration not stated) | 87 | / | . | 46 | . | .
CC(=O)c1cccc(NC(=O)/C=C/c2ccc([N+](=O)[O-])s2)c1 | 96 | . | . | 33 | . | .
O=c1c2oc3ccccc3c2ncn1Cc1ccccc1Cl | . | . | . | . | . | .
O=S(=O)(c1ccc(Cl)s1)N1CCCc2cccc(O)c21 | 84 | . | . | 50 | . | .
O=C1c2ccccc2C(=O)N1CCCc1nc(-c2ccncc2)no1 | . | . | / | . | .[3.69 µM] | .
CC1CC(C)CN(C(=O)COC(=O)c2ccc(S(=O)(=O)N(C)c3ccccc3)cc2)C1 (configuration not stated) | / | / | . | / | . | /
COc1cc(/C=N/NC(=O)c2ccc(C)nc2)cc([N+](=O)[O-])c1O | . | . | . | . | . | .
Cc1cccc(-n2cc(CN3CCN(Cc4nccn4C)CC3)c(-c3cccc(F)c3)n2)c1 | 53 | . | . | 29 | . | .
CCCCCC(=O)N1C[C@@H](n2cc(-c3ccc(F)cc3)nn2)[C@H](O)C[C@@H]1c1ccc(OC)cc1 | / | / | . | / | . | /
CCOC(=O)CNC(=O)CSc1nccn1Cc1ccco1 | . | . | . | . | . | .
CC(=O)c1ccc(NC(=O)CCc2ccc(C)o2)cc1 | . | . | . | 13 | . | .
COc1ccc(S(=O)(=O)N(C)C[C@@H]2OCc3cnnn3CCCC(=O)N([C@@H](C)CO)C[C@@H]2C)cc1 | / | / | . | / | . | /
SMILES | Shiga inhibitor | FBPA Giardia inh | TbPYK inhibitor | CHX counter | RE007 growth inh | LmPK inh
CN1CCN(c2ncnc3c2ncn3[C@H]2CN(Cc3ccc(-c4ccccc4)cc3)C[C@@H](CO)O2)CC1 | / | / | . | / | . | /
Cc1cc(Cl)ccc1OCc1cn2cccnc2n1 | 84.1 | . | . | 50.6 | . | .
Cc1cccc(-n2cnc(C(=O)N3CCN(C)CC3)c2)n1 | . | . | . | . | . | .
OCc1cc(Br)ccc1OCc1nc2ccccc2s1 | 82.2 | . | . | 45.5 | . | .
Cc1ccc(C(=O)Nc2ccc3cn[nH]c3c2)cc1S(=O)(=O)N1CCCCC1 | 76 | . | . | 38 | . | .
Clc1cccc(CSc2ccc(-c3cccnc3)nn2)c1 | . | . | . | 29 | . | .
Cc1ccc(Sc2cncc3sc(C(N)=O)cc23)cc1 | . | . | / | . | / | /
CCN(CC)CCn1c(-c2ccccc2)nc2c(N3CCOCC3)nc(C)nc21 | / | . | / | / | / | /
CCC(C)(C)NC(=O)/C=C/c1cnc2ccccc2n1 | 77 | . | . | 73 | . | .
Cc1cc(NC(=O)COc2ccc(C)c(C)c2)no1 | 65 | . | . | 39 | . | .
O=[N+]([O-])c1ccc(CSc2nc3ccccc3[nH]2)cc1 | 38.0 | . | . | 34.7 | . | .
Nc1nc2ccc(NC(=O)c3ccco3)cc2s1 | 107 | . | . | 51 | . | .
O=C(Cc1ccccc1)Nc1ccc(Br)c(Cl)c1 | 25 | . | . | 21 | . | .
O=c1n(Cc2ccc(F)cc2Cl)c2ccccc2c2nc(-c3ccccc3)nn12 | / | / | . | / | / | /
Nc1ccc(C(=O)N/N=C\c2cc(N=Nc3cccc4ccccc34)ccc2O)cc1 | . | . | . | 18 | . | .
CC(C)(CC(=O)O)CC(=O)NNc1ncccc1C#N | . | . | . | . | . | .
O=C(NCC1(O)CCCCC1)C1CCC(=O)N(Cc2ccccc2F)C1 (configuration not stated) | . | . | . | . | . | .
O=C(N/N=C/c1cn[nH]c1-c1ccccc1)c1ccco1 | 72.4 | . | . | 26.4 | . | .
CCCCOC(=O)c1ccc(-c2ccc(/C=N/NC(=S)NCC)o2)cc1 | . | . | . | . | . | .
CCOc1ccccc1OCCCn1c(-c2ccc(Cl)cc2)nc2ccccc2c1=O | / | / | . | / | / | /
CCOc1c(Cl)cc(C(=O)Nc2cccc(C(=O)O)c2)cc1Cl | 69 | . | . | 43 | . | .
CCOC(=O)c1c(C)[nH]c(C(=O)COC(=O)CNC(=O)c2ccccc2Cl)c1C | 109 | . | . | 56 | . | .
O=C(c1ccc2c(c1)N(Cc1ccccc1)C(=O)c1ccccc1S2(=O)=O)N1CCN(c2ccccc2)CC1 | / | / | . | / | / | /
COC(=O)c1ccc(Sc2ccc(C)cc2)c(N)c1 | 57.2 | . | . | 57.0 | ? | .
CCc1ccc(NC(=O)CCc2ccc(C)o2)cc1 | / | . | . | 37 | . | .
SMILES | Shiga inhibitor | FBPA Giardia inh | TbPYK inhibitor | CHX counter | RE007 growth inh | LmPK inh
O=C(OCC(=O)N1CCOCC1)c1ccccc1O | 72 | . | . | 29 | . | .
Cc1nc(SCC(=O)Nc2ccccn2)n[nH]1 | . | . | . | . | . | .
O=C(Cn1nc(C(=O)O)c2ccccc2c1=O)Nc1ccc2c(c1)C(=O)c1ccccc1C2=O | . | . | / | 24 | / | .
CCOc1ccc(-c2nc(SC(C(C)=O)C(=O)N(C)C)c3c(=O)n(C)c(=O)n(C)c3n2)cc1 (configuration not stated) | / | / | . | / | / | /
COc1cc(C(=O)ON=C2C3CC4CC(C3)CC2C4)cc(OC)c1OC | . | . | . | . | . | .
CCOc1ccc(OCc2ccc(C(=O)N3CCCC(C)C3)cc2)cc1 (configuration not stated) | 101 | . | . | 41 | . | .
Cc1ccccc1N1C(=O)c2sc3nc4c(c(=O)n3c2C1=O)CCC4 | . | . | ? | . | . | ?
COc1ccc(CCNC(=O)CN2C(=O)NC3(CCCCC3)C2=O)cc1 | / | / | . | / | . | /
Cc1cc(C)cc(NC(=O)c2cccc(NC(=O)c3ccco3)c2)c1 | / | / | . | / | ? | /
Cc1c(C(=O)OCC(=O)c2ccc3c(c2)OCCO3)oc2ccccc12 | 59 | . | . | 36 | . | .
